Assay [1] relates to Wnt5a (protein binding on small-molecule microarray). Put plainly: small molecules binding Wnt5a protein – biophysical, small-molecule microarray, 635/667 nm fluorescence, primary screen (AID 1142).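 Also: fluorescence read at 667 nm with signal to noise per printed feature.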 The settings on record: 635 nm fluorescence, higher = more signal.
A short description of assay [2]: ATP-based viability of Huh7 replicon cells – cell-based, CellTiter-Glo luminescence, basal, 48 h, cytotoxicity control for HCV replication inhibitor project, primary screen (AID 1143).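 Also: Huh7 hepatoma cells carrying a hepatitis C replication reporter with no stimulus; test concentration not given here.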 The settings on record: higher = more signal, called active from +8 up or from −8 down.
Assay [3] is described as follows: Pseudomonas biofilm growth suppression – PAO1 strain, BacTiter-Glo luminescence, LB-PBS, primary screen (AID 1144). The settings on record: P. aeruginosa PAO1 biofilm, 12 h, higher = more signal.
The nature of assay [4]: basal CRE-LacZ reporter activity in PC12 – cell-based, unstimulated, primary screen (AID 1145). The settings on record: no forskolin, luminescence, 4.5 h, higher = more signal, called active from +8 up or from −8 down.
The nature of assay [5]: forskolin-driven CRE-LacZ activity in PC12 – cell-based, CRE-LacZ reporter, forskolin-stimulated, primary screen (AID 1146).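 Also: PC12 cells with 6xCRE LacZ reporter stimulated by forskolin 10 µM; beta-galactosidase reporter signal reflecting CREB driven transcription.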 The settings on record: luminescence, 4.5 h, higher = more signal, called active from +8 up or from −8 down.
The target of assay [6] is Streptavidin (Streptomyces avidinii) (UniProt P22629). Put plainly: compounds binding control protein streptavidin – biophysical, small-molecule microarray, 635/667 nm fluorescence, artefact control for SMM compound annotation, primary screen (AID 1147).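 Also: signal reflects streptavidin binding to arrayed compounds as a control protein.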 The settings on record: higher = more signal.
Sequence of Streptavidin (Streptomyces avidinii) (P22629 whole entry, looked up): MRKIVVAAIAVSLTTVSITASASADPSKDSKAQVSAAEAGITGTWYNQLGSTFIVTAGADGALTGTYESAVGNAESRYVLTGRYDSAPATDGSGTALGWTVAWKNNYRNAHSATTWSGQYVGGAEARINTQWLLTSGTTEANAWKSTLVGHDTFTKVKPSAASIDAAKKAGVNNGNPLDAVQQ
Assay [7] can be described thus: probe aInhba binding on compound microarray – biochemical, small-molecule microarray, 635/667 nm fluorescence, primary screen (AID 1148).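 Also: score merges 667nm spot fluorescence with signal-to-noise for antibody binding to printed compounds.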 Particulars: higher = more signal.
Assay [8] addresses Torsin-1A (Homo sapiens) (UniProt O14656). Briefly: TOR1A wild-type binding on microarray – cell lysate, small-molecule microarray, lysate, 635/667 nm, primary screen (AID 1149). The settings on record: COS7 hTOR1A-WT lysate, 635 nm fluorescence, higher = more signal.
The target is the same in assay [9]. Briefly: torsin A mutant lysate binding on microarrays – cell lysate, small-molecule microarray, COS7 lysate, 635/667 nm fluorescence, primary screen (AID 1150).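 Also: score pools 667 nm emission and signal to noise measuring lysate protein binding.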 The settings on record: COS7 hTOR1A mutant lysate, 635 nm fluorescence, higher = more signal.
In assay [10] the test system is Sonic hedgehog protein (Shh). Briefly: Sonic hedgehog microarray binding compounds – biochemical, small-molecule microarray, 635/667 nm fluorescence, primary screen (AID 1151).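 Also: Shh protein binding to compounds spotted on small-molecule microarray slides; score combines spot fluorescence intensity with signal-to-noise across triplicate slides.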 The settings on record: 635 nm fluorescence, higher = more signal.
The nature of assay [11]: optical density shifts of acrAB sulA E. coli – strain DRC41, OD650, 48 h, E. coli filamentation inducer project, primary screen (AID 1152).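 Also: E. coli MC1000 strain DRC41 lacking acrAB efflux pump and sulA.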 The settings on record: higher = more signal, called active from +8 up or from −8 down.
Assay [12] in a line: probe aLefty1 binding on compound microarray – biochemical, small-molecule microarray, 635/667 nm fluorescence, primary screen (AID 1153).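 Also: score merges spot fluorescence with signal-to-noise ratio from the scanned slide images.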 Particulars: higher = more signal.
A short description of assay [13]: plasmodial surface anion channel blockers, osmotic lysis – cell-based, P. falciparum Indochina, OD700, 1 h, primary screen (AID 1154). Particulars: P. falciparum Indochina infected RBC osmotic lysis, higher = more signal, called active from +8 up or from −8 down.
The nature of assay [14]: plasmodial surface anion channel blockers, osmotic lysis – cell-based, P. falciparum Indochina, OD700, 2 h, primary screen (AID 1155).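 Also: lysis reports solute entry through the parasite surface anion channel PSAC.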 The settings on record: P. falciparum Indochina infected erythrocytes, higher = more signal, called active from +8 up or from −8 down.
Assay [15] in a line: changes in parasitized red cell lysis, either direction – P. falciparum Indochina, OD700, 3 h, PSAC antagonist project, primary screen (AID 1156). The settings on record: P. falciparum-infected erythrocytes, osmotic lysis, higher = more signal, called active from +8 up or from −8 down.
Assay [16] in a line: plasmodial surface anion channel blockers, osmotic lysis – cell-based, P. falciparum Indochina, OD700, 18 h, primary screen (AID 1157). The settings on record: P. falciparum Indochina infected erythrocytes, osmotic lysis OD700, 18 h; higher = more signal, called active from +8 up or from −8 down.
The nature of assay [17]: S6 kinase pathway phospho-S6 level changes – cell-based, A549, cytoblot, luminescence, serum-stimulated, primary screen (AID 1158).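 Also: serum-stimulated A549 lung adenocarcinoma cells; signal is phosphorylated S6 detected by cytoblot immunostaining with HRP secondary.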 The settings on record: 5 h, higher = more signal.
For assay [18], the target named is NADPH oxidase 2 (Homo sapiens) (UniProt P04839). Briefly: compounds shifting NOX2 Amplex Red fluorescence – cell-based, HEK293-NOX2, PMA-stimulated, NOX inhibitor project, primary screen (AID 1159). Also: test concentration not given here. The settings on record: 45 min, higher = more signal, called active from +8 up or from −8 down.
Sequence of NADPH oxidase 2 (Homo sapiens) (P04839 whole entry, looked up): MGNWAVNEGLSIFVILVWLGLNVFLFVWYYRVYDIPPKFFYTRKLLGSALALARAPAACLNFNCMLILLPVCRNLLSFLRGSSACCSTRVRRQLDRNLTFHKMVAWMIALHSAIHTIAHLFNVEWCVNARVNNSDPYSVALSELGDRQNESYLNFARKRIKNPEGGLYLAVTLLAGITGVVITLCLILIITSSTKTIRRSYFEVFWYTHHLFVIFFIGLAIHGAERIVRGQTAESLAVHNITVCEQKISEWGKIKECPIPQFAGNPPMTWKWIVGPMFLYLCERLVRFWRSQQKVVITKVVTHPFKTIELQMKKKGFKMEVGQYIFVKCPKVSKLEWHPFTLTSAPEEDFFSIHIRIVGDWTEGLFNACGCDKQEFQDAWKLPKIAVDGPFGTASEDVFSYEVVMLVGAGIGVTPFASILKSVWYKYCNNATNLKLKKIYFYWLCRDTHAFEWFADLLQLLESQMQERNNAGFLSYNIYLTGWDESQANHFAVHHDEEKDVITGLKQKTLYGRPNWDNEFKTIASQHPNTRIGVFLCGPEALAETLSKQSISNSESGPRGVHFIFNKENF
Assay [19] deals with NADPH oxidase 4 (Homo sapiens) (UniProt Q9NPH5). Put plainly: compounds shifting NOX4 Amplex Red fluorescence – cell-based, HEK293-NOX4, tetracycline-induced, NOX inhibitor project, primary screen (AID 1160). The settings on record: HEK293-NOX4, Amplex Red H2O2 fluorescence, 45 min; higher = more signal, called active from +8 up or from −8 down.
Sequence of NADPH oxidase 4 (Homo sapiens) (Q9NPH5 whole entry, looked up): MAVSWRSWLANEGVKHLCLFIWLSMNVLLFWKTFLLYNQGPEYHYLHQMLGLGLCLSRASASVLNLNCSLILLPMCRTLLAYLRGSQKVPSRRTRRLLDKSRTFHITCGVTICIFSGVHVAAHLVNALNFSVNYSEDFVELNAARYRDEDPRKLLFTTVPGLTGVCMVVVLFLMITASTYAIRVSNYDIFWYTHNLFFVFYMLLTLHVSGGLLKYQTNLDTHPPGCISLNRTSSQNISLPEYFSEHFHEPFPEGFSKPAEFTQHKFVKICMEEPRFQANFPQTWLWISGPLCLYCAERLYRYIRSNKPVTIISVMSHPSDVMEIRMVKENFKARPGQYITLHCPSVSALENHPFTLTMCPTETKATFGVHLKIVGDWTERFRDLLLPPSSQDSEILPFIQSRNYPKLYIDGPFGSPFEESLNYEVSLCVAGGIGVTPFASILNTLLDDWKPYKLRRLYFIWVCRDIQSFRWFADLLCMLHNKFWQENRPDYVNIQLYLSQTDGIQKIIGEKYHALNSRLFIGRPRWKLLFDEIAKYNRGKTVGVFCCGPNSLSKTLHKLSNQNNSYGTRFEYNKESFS
Assay [20] deals with NADPH oxidase 5 (Homo sapiens) (UniProt Q96PH1). Briefly: compounds shifting NOX5 Amplex Red fluorescence – cell-based, HEK293-NOX5, NOX inhibitor project, primary screen (AID 1161). Particulars: HEK293-NOX5, ionomycin, 45 min, higher = more signal.
Sequence of NADPH oxidase 5 (Homo sapiens) (Q96PH1 whole entry, looked up): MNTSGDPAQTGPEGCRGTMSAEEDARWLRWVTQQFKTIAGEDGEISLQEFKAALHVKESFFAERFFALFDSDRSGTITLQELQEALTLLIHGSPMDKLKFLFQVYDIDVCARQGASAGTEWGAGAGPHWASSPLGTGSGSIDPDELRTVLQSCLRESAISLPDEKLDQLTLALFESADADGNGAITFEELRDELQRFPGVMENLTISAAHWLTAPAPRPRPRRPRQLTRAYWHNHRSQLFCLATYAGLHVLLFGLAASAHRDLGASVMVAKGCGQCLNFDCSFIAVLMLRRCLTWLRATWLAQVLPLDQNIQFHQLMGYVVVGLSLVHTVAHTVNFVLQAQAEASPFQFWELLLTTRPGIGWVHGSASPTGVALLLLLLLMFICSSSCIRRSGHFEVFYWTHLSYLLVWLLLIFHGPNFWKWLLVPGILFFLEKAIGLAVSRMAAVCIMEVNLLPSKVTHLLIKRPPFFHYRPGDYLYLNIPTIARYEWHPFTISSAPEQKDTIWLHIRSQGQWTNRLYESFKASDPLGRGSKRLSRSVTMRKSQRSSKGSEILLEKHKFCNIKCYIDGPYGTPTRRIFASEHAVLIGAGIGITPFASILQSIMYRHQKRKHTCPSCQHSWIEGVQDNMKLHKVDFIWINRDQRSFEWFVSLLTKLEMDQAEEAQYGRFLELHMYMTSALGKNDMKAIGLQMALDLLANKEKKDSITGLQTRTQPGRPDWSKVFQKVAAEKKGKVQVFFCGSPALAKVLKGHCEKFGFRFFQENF

This is an account of results in PubChem BioAssay.

The source made the active and inactive calls. Unless noted, no rule for the calls is given here.

Sequence of Torsin-1A (Homo sapiens) (O14656 whole entry, looked up): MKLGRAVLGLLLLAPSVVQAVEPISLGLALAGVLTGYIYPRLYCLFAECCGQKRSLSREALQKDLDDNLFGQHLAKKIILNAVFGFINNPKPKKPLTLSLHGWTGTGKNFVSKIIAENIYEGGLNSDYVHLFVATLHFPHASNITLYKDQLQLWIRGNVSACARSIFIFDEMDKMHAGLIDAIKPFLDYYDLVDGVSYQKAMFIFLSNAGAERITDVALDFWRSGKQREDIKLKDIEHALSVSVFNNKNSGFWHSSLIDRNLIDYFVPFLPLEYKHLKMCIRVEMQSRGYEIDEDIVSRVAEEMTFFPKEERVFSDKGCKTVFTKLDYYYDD

With `CC(C)(C)OC(=O)CC[C@]1(C(=O)N2CCCCC2)N=C(c2ccc(OCCCO)cc2)O[C@H]1c1ccccc1`, the composite z-score is 0.836 in assay [1]; 2.08 in [6]; -0.0112 in [7]; 1.68 with Torsin-1A (Homo sapiens) [8]; 1.04 in the assay with Torsin-1A (Homo sapiens) [9]; 1.19 in assay [10]. The same molecule showed a composite z-score in [12] of -0.294. The z-score was -3.16 (inactive) in [2]; 0.418 (inactive) in assay [3]; 1.55 (inactive) in [4]; -1.85 (inactive) in [5]; 0.978 (inactive) in [11]; 24 (active) in [13]. Besides, the z-score was 6.24 (inactive) in assay [14]; 1.03 (inactive) in [15]; -0.186 (inactive) in assay [16]; 2.2 in assay [17]; -1.41 (inactive) in [18]; 1.02 (inactive) in assay [19]. Further, in assay [20], the z-score was determined as 0.541.
For `O=C(NCc1ccccc1)c1ccc(Br)cc1[N+](=O)[O-]`, the composite z-score was 0.146 in [1]; -0.453 in assay [6]; -0.183 in assay [7]; 0.0031 with Torsin-1A (Homo sapiens) [8]; -0.232 in the assay with Torsin-1A (Homo sapiens) [9]; 0.0923 in [10]. Moreover, the composite z-score in [12] is -0.17. Also, the z-score in assay [2] is -0.214 (inactive); in [3], 0.635 (inactive); in assay [4], 0.685 (inactive); in assay [5] it was -0.554 (inactive); in assay [11], -1.03 (inactive); in assay [13], -0.403 (inactive). Also, the z-score in [14] is -0.0642 (inactive); in [15], -1.3 (inactive); in [16], 0.0836 (inactive); in [17] it was -0.597; in [18], -0.564 (inactive); in assay [19] it was -0.281 (inactive). Also, the z-score in assay [20] is -0.032.
For `COc1ccc([Si](C)(C)[C@@H]2[C@@H](CCO)O[C@]3(C(=O)N(Cc4ccc(NC(=O)[C@H](C)O)cc4)c4ccccc43)[C@H]2C)cc1`, the composite z-score is 0.186 in [1]; 0.458 in assay [6]; -0.0471 in assay [7]; 0.504 with Torsin-1A (Homo sapiens) [8]; 0.392 in the assay with Torsin-1A (Homo sapiens) [9]; 0.599 in [10]. In assay [12], this molecule returned a composite z-score of 0.0378. Besides, the z-score in assay [2] was -8.04 (active); in [3], -0.261 (inactive); in assay [4] it was 18.4 (active); in assay [5], -1.12 (inactive); in assay [11], 1.12 (inactive); in [13], 31.4 (active). The z-score is 27.1 (active) in [14]; 1.58 (inactive) in assay [15]; 2.46 (inactive) in assay [16]; 0.597 in assay [17]; 0.535 (inactive) in assay [18]; 1.26 (inactive) in assay [19]. Also, in assay [20], the z-score was found to be 0.648.
`COc1ccc(NN2C(C(O)c3cc(OC)c(OC)c(OC)c3)C=CC3C(=O)N(C4CCCCC4)C(=O)C32)cc1` (stereo not given): the composite z-score in assay [1] is 0.866; in assay [6], 1.14; in assay [7], 0.294; in the assay with Torsin-1A (Homo sapiens) [8], -0.125; with Torsin-1A (Homo sapiens) [9] it was 0.236; in assay [10], 0.377. This molecule registered a composite z-score in [12] of 0.06. In addition, the z-score in assay [2] was -1.6 (inactive); in assay [3], -0.272 (inactive); in assay [4], 0.285 (inactive); in [5] it was 0.907 (inactive); in assay [11], -0.413 (inactive); in assay [13] it was 11.5 (active). The z-score in assay [14] was 1.74 (inactive); in [15], 0.752 (inactive); in [16], 0.558 (inactive); in assay [17], -0.241; in assay [18], -1.55 (inactive); in assay [19] it was -1.85 (inactive). Besides, the z-score in assay [20] was -2.67.
On to `COC(=O)C(CC#Cc1ccc2c(c1)[C@]1(C(=O)N2)[C@H](C(=O)N2CCCCCCC2)[C@H]2C(=O)O[C@H](c3ccccc3)[C@H](c3ccccc3)N2[C@@H]1c1ccc(O)cc1)C(=O)OC`, for which the composite z-score was -0.593 in assay [1]; -1.01 in assay [6]; 0.539 in [7]; -0.998 in the assay with Torsin-1A (Homo sapiens) [8]; -0.529 in the assay with Torsin-1A (Homo sapiens) [9]; -0.657 in assay [10]. In assay [12], the composite z-score stood at 0.297. In addition, the z-score in assay [2] is -4.23 (inactive); in assay [3] it was 0.144 (inactive); in assay [4], 0.0736 (inactive); in assay [5], -0.928 (inactive); in [11] it was 0.752 (inactive); in assay [13], 0.561 (inactive). The z-score in assay [14] was -0.312 (inactive); in assay [15], -0.221 (inactive); in assay [16], -1.18 (inactive); in assay [17], 1.28; in [18], 0.455 (inactive); in [19] it was 0.264 (inactive). For the same molecule, in assay [20], the z-score was determined as 0.147.
For `Cc1ccccc1C(O)C1C=CC2C(=O)N(c3ccccc3)C(=O)C2N1Nc1ccc(C#N)cc1` (stereo not given), the composite z-score in [1] is 0.51; in [6] it was 2.17; in assay [7] it was 0.816; in the assay with Torsin-1A (Homo sapiens) [8], 0.261; with Torsin-1A (Homo sapiens) [9], 1.58; in assay [10], -0.442. For the same molecule, the composite z-score in assay [12] came to 1.1. The z-score in assay [2] is 0.466 (inactive); in [3], -1.14 (inactive); in [4], -0.133 (inactive); in [5], 1.66 (inactive); in assay [11], 0.307 (inactive); in assay [13], 26 (active). In addition, the z-score is 14.9 (active) in [14]; 3.53 (inactive) in assay [15]; 1.81 (inactive) in [16]; -0.762 in assay [17]; -0.865 (inactive) in assay [18]; -4.92 (inactive) in assay [19]. The z-score in [20] was -3.18.
On to `C[N+](C)(C)CCCCNC(=O)[C@H]1C[C@H]2C(=O)NCC(=O)N2[C@H]1c1cccc(OCCO)c1`, for which the composite z-score in assay [1] was 0.668; in assay [6], 0.0924; in [7], -0.0044; in the assay with Torsin-1A (Homo sapiens) [8], 1.21; with Torsin-1A (Homo sapiens) [9] it was 0.961; in assay [10], 2.17. The composite z-score in assay [12] amounted to 0.223. The z-score in assay [2] is 0.148 (inactive); in [3], -0.722 (inactive); in assay [4] it was 0.419 (inactive); in [5] it was -0.153 (inactive); in assay [11] it was -0.184 (inactive); in assay [13], 2.81 (inactive). In addition, the z-score was -0.0646 (inactive) in assay [14]; -2.28 (inactive) in assay [15]; -0.0179 (inactive) in assay [16]; 0.0455 in assay [17]; -1.21 (inactive) in assay [18]; 0.0245 (inactive) in [19]. For the same molecule, in assay [20], the z-score is 0.259.
In the case of `CC1=C([C@H](O)CCc2ccccc2)[C@H](CO)[C@@H]2C(=O)N(Cc3ccccc3)C(=O)[C@@H]2C1`, the composite z-score in assay [1] is 0.079; in [6], 0.925; in assay [7], -0.0451; with Torsin-1A (Homo sapiens) [8] it was -0.0669; with Torsin-1A (Homo sapiens) [9] it was 0.279; in assay [10] it was 0.256. The same molecule showed a composite z-score in [12] of -0.147. For the same molecule, the z-score was -0.932 (inactive) in [2]; -1.43 (inactive) in [3]; 0.851 (inactive) in [4]; -0.425 (inactive) in [5]; 1.85 (inactive) in assay [11]; 5.86 (inactive) in assay [13]. Also, the z-score in [14] is 0.759 (inactive); in assay [15], 0.695 (inactive); in assay [16], 0.5 (inactive); in assay [17] it was 0.663; in assay [18], -0.0572 (inactive); in assay [19] it was 0.16 (inactive). Besides, in assay [20], the z-score is -0.798.
